PAFAH2 FP inh: inhibitors of human PAFAH2. Q99487. recombinant PAFAH2, FP-rhodamine activity probe, fluorescence polarization. inhibition, % at 3.39 µM. 0.99% of 340,000 active. AID 492956;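 active = inhibition above the mean over all tested compounds plus 3 SD, cut at about 30% in these data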;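 also: inhibitors block probe labeling of enzyme so polarization drops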
PP5 inh: inhibitors of human protein phosphatase 5 (PP5) | inhibition, % at 6.7 µM | purified PP5c, OMFP substrate fluorescence | P53041 | 0.18% of 320,000 active;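 active = inhibition above the campaign's mean inhibition across all tested compounds plus 3 SD, cut at about 9.5% in these data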
PAFAH1B3 inh: inhibitors of human PAFAH1B3; recombinant PAFAH1B3, FP-rhodamine probe, fluorescence polarization; AID 492972; inhibition, % at 3.39 µM; Q15102; 0.28% of 340,000 active;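 active = inhibition above the screen-wide average of all tested compounds plus 3 SD, cut at about 25% in these data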
Target sequence (Q15102 whole entry, looked up): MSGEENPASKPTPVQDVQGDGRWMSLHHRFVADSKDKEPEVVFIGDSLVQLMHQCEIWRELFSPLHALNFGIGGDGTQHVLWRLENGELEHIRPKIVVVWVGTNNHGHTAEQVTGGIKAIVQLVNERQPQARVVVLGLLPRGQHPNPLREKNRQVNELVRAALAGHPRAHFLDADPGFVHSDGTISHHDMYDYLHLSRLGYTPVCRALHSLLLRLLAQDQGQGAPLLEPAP
PP1 counter: PP1-alpha (human) inhibition in PP5 counter-screen; P62136; purified PP1alpha, OMFP fluorescence; inhibition, % at 6.7 µM; 0.9% of 320,000 active;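 active = inhibition above the mean inhibition of all tested compounds plus 3 SD, computed separately for each screening campaign, cut at about 15% in these data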
pPAFAH FP inh: pPAFAH (human) enzyme inhibition | inhibition, % at 3.39 µM | recombinant pPAFAH, FP-rhodamine probe fluorescence polarization | 1.5% of 330,000 active;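 active = inhibition above the mean inhibition across the screen plus 3 SD, cut at about 25% in these data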;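 also: inhibitors block binding of the rhodamine activity-based probe so polarization drops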
PAFAH1B2 inh: inhibitors of human PAFAH1B2; P68402; recombinant PAFAH1B2, FP-rhodamine activity probe, fluorescence polarization; inhibition, % at 3.39 µM; 1.2% of 340,000 active;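 active = inhibition above the mean of all tested compounds plus 3 SD, cut at about 24% in these data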
Target sequence (P68402 whole entry, looked up): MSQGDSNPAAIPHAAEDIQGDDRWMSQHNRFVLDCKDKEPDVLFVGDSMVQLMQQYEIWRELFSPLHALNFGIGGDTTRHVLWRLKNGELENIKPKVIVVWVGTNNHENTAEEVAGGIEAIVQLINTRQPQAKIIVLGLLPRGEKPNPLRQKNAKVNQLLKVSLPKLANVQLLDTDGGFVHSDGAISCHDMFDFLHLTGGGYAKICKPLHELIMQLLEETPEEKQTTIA
PAFAH2 confirm: PAFAH2 (human) inhibition, confirmed; shares compounds with PAFAH2 FP inh; recombinant PAFAH2, FP-rhodamine activity probe, fluorescence polarization; inhibition, % at 3.39 µM; 65% of 2,300 active; AID 493030;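 active = mean inhibition over three repeats above a set limit taken from the earlier primary screen, cut at about 30% in these data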;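 also: inhibitor blocks binding of rhodamine activity probe so polarization falls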
Large screens that a line does not name were inactive (follow-up assays come after a bar, where shown). Compounds with a hit are over-represented: about 3.4% of the library has one in this group of screens.

CCOC(=O)c1ccc(N2C(=O)C3CCOc4ccccc4C32)cc1 (stereo not drawn)	PAFAH2 FP inh 80 | PAFAH2 confirm 63
O=C(O)c1ccc(COc2ccccc2C=C2C(=O)c3ccccc3C2=O)cc1	none
Cc1nc(C)c(C(=O)OCC(=O)NCc2ccccc2)s1	PAFAH2 FP inh 32 | PAFAH2 confirm inactive
COc1ccc(CNS(=O)(=O)NCc2ccccc2)cc1OC	none
Cc1ccc(NC(=O)COC(=O)c2ccc(CN3CCCC3=O)cc2)c(Cl)c1	PAFAH2 FP inh 69 | PAFAH2 confirm 71
COc1ccc(/C=C/C(=O)NC(=S)NNC(=O)c2ccco2)cc1	none
O=C(COC(=O)/C=C/c1cccc(Br)c1)NC1CCCC1	PAFAH2 FP inh 66 (no result: PP5 inh, PP1 counter) | PAFAH2 confirm 59
CCC1CCCCN1CCN1C(=O)C2C(C(=O)Nc3ccc(OC)cc3)C3C=CC2(O3)C1C(=O)NC1CCCCC1 (stereo not drawn)	none
O=C(CSc1cccc2cccnc12)N/N=C/c1cccc(O)c1	none
COc1cccc(/C=C/C(=O)OCC(=O)NC2CC2)c1	PAFAH2 FP inh 41 | PAFAH2 confirm 38
C[n+]1c(-c2ccccc2)cc2c(=Cc3ccccc3)c3ccccc3n21	PAFAH2 FP inh 59 (no result: PP5 inh, PP1 counter, pPAFAH FP inh) | PAFAH2 confirm inactive
COc1cc(C(=O)NCCC(=O)NCc2ccc3c(c2)OCO3)cc(OC)c1OC	none
CCSc1nnc(Cn2c(=O)sc3ccccc32)n1C	none
Cc1ccc(C)c(SCC(=O)NNC(=O)c2csc(N3CCOCC3)n2)c1	PAFAH2 FP inh 30 | PAFAH2 confirm 31
CC(=O)Nc1ccc(Nc2ccc3c4c(cc(=O)n3C)-c3ccccc3C(=O)c24)cc1	none
CCCNC(=O)COC(=O)c1ccc(Cl)c(S(=O)(=O)N2CCCC2)c1	PAFAH2 FP inh 34 | PAFAH2 confirm inactive
COc1ccc(C(=O)O/N=C(/c2ccccc2)c2ccncc2)cc1	PAFAH2 FP inh 78 | PAFAH2 confirm 71
Cc1cccc(OCCCn2c(=O)oc3ccc(C)cc32)c1	none
O=C(O)C(Cc1ccccc1)N1C(=O)/C(=C/C=C/c2ccco2)SC1=S (stereo not drawn)	PAFAH2 FP inh 60 (no result: PP5 inh, PP1 counter, pPAFAH FP inh) | PAFAH2 confirm 47
CC1CCc2sc(C(=O)OCC(=O)NCc3ccccc3)cc2C1 (stereo not drawn)	PAFAH2 FP inh 38 | PAFAH2 confirm 40
CCOc1ccc(C(=O)NCC(=O)OCc2nnc(-c3ccccc3)o2)cc1OCC	PAFAH2 FP inh 60 | PAFAH2 confirm 53
O=C(COC(=O)c1cccs1)Nc1cccc(S(=O)(=O)NC2=NCCCCC2)c1	PAFAH2 FP inh 48 | PAFAH2 confirm 36
O=C(COC(=O)c1ccc(NS(=O)(=O)c2cccs2)cc1O)NC1CCCCC1	PAFAH2 FP inh 34 | PAFAH2 confirm inactive
O=c1oc(-c2ccccc2)nc2sc3c(c12)CCCC3	PAFAH2 FP inh 49 | PAFAH2 confirm 37
O=C(O)c1cc(-c2ccc(/C=C3/SC(=S)N(Cc4ccccc4)C3=O)o2)ccc1Cl	PAFAH2 FP inh 34 (no result: PP5 inh, PP1 counter, pPAFAH FP inh) | PAFAH2 confirm inactive
COc1cccc(/C=C2\SC(=S)N(CCCC(=O)Nc3ccc(C(=O)O)cc3)C2=O)c1	none
Cc1cc(C)cc(NC(=O)COC(=O)c2ccc(CN3CCCC3=O)cc2)c1	PAFAH2 FP inh 86 | PAFAH2 confirm 85
Cc1cc(C)cc(-n2c(O)c(C=NC3CCS(=O)(=O)C3)c3ccccc3c2=O)c1 (stereo not drawn)	none
CC(CCc1ccc(O)cc1)NCCc1ccc(O)c(O)c1 (stereo not drawn)	none
Cc1[nH]c2ccc(C(=O)OC(C)C(=O)N(C)C3CCCCC3)cc2c1C (stereo not drawn)	none (no result: PP5 inh, PP1 counter, pPAFAH FP inh)
CC1CC1C(=O)OCC(=O)Nc1cccc(S(=O)(=O)NC2=NCCCCC2)c1 (stereo not drawn)	PAFAH2 FP inh 34 | PAFAH2 confirm inactive
CCCC(=O)Nc1ccc(-c2csc(-c3cccnc3)n2)cc1	none (no result: PP5 inh, PP1 counter, pPAFAH FP inh)
Cc1c(C(c2ccc(Br)cc2)c2c(C)n(C)n(-c3ccccc3)c2=O)c(=O)n(-c2ccccc2)n1C	PAFAH2 FP inh 37 | PAFAH2 confirm inactive
CC(CCc1ccccc1)NC(=O)COC(=O)c1cccs1 (stereo not drawn)	PAFAH2 FP inh 60 | PAFAH2 confirm 44
CCS(=O)(=O)Nc1c(C(=O)O)[nH]c2ccccc12	none
